Screens deposited in PubChem BioAssay by National Center for Advancing Translational Sciences (NCATS).
EPAC2 antag: human EPAC2 antagonism, validation; hit rate 1.7% among 16,000; Q8WZA2; Potency, µM (highest dose often 112 µM), hits mostly inhibitors; EPAC2 Rap1B BODIPY-GDP exchange, fluorescence; further: nearly all actives have a fitted effect of over 40% in size
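Normalized against a 6.5 mM cAMP agonist control, compounds were tested on 100 nM EPAC2 exchanging Rap1B-bound BODIPY-GDP (250 nM) for 50 uM GDP. Fluorescence drop (ex 480, em 540 nm) was tracked at room temperature over 30 min at 5-min intervals.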
EPAC1 ag val: validation of human EPAC1 agonists. Potency, µM, actives largely listed as activators. O95398. hit rate 1% among 16,000. EPAC1 Rap1b BODIPY-GDP exchange, fluorescence; further: nearly all actives have a fitted effect of over 70% in size
Target sequence (O95398 whole entry, looked up): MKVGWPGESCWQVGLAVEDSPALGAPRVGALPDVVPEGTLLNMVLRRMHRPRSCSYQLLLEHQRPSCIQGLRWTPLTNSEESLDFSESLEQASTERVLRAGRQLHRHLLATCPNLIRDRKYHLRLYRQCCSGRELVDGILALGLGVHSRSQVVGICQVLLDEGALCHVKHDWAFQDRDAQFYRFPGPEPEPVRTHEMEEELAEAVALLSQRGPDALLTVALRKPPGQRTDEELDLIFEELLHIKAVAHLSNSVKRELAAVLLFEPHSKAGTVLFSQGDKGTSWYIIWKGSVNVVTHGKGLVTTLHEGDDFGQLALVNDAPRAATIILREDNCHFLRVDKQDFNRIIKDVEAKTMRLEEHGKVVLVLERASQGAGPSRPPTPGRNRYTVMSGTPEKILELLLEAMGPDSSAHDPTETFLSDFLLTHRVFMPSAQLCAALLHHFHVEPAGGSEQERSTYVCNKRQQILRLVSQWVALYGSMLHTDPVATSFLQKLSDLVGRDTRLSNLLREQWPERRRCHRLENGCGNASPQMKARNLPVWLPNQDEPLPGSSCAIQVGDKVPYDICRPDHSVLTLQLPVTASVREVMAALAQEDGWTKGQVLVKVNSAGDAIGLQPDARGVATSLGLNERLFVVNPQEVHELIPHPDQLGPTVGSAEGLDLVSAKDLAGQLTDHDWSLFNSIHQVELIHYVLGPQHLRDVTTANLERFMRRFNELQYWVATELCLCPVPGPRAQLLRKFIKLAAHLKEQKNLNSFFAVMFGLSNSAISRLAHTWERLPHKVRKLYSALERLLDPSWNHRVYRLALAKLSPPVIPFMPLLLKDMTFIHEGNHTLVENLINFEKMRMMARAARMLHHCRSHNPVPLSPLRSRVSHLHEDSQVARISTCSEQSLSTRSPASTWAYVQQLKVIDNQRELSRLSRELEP
Each line names hits and unclear results; the compound was inactive in the other large screens; ! = a repeat was not active. Hits are enriched below; roughly 3.1% of the tested compounds scored in any of these assays. The call rests on the fitted dose curve; in most records, active means well fitted curve in the direction sought with a large enough effect; inconclusive means small, poorly fitted or top-dose-only effect, or another doubt; inactive means no such curve, though single readings can be large; an effect the other way counts as inactive or inconclusive.

Clc1cccc(C(c2ccc3nc[nH]c3c2)n2ccnc2)c1 (centres undefined)	none
CC1CS(=O)(=O)CCN1/N=C/c1ccc([N+](=O)[O-])o1 (centres undefined)	none
Cc1nc2cnc(N(C)C)nc2n(Cc2cccs2)c1=O	none
CC(=O)Oc1ccc(C(c2ccc(OC(C)=O)cc2)c2ccccn2)cc1	EPAC2 antag 17.8µM
C[C@@H]1CN(Cc2ccc3c(c2)CN(Cc2nc(-c4ccccc4)cs2)CCO3)C[C@H](C)O1	none
CN(Cc1ccco1)c1nc(-c2ccccc2Cl)nc2ccccc12	EPAC1 ag val 100µM
Cc1nc2cnc(Oc3ccccc3)nc2n(Cc2cccs2)c1=O	EPAC2 antag inconclusive
COc1cc(O)c2c(=O)cc(C)oc2c1CC=C(C)C	EPAC2 antag 32µM, EPAC1 ag val inconclusive
CN(C)c1ncc2nc(-c3cc(F)cc(F)c3)c(=O)n(Cc3cccs3)c2n1	EPAC1 ag val 112µM
N#CCCn1c(=O)cnc2cnc(OCc3ccccc3)nc21	none
COc1cc(-c2cccc(OC)c2OC)cc2c1OCCN(Cc1cn[nH]c1-c1ccc(Cl)cc1)C2	EPAC2 antag inconclusive
COc1ccccc1-c1ccnc(-n2ncc(C(=O)NC(c3cccnc3)C(F)(F)F)c2C)n1 (centres undefined)	none
C/C(=C(\CCOC(=O)c1ccccc1)SS/C(CCOC(=O)c1ccccc1)=C(/C)N(C=O)Cc1cnc(C)nc1N)N(C=O)Cc1cnc(C)nc1N	none
CC(CCc1ccc(O)cc1)N1CCOc2c(O)cc(-c3nc4ccccc4s3)cc2C1 (centres undefined)	none
CN(C)Cc1ccccc1-c1ccc2ncnc(N(C)Cc3ccco3)c2c1	none
C=C1C(=C/C=C2\CCC[C@]3(C)[C@@H]([C@H](C)/C=C/[C@@H](O)C4CC4)CC[C@@H]23)C[C@@H](O)C[C@@H]1O	none
C=C[C@]1(C)C[C@@H](OC(=O)CSC(C)(C)CNC(=O)[C@H](N)C(C)C)[C@]2(C)[C@H](C)CC[C@]3(CCC(=O)[C@H]32)[C@@H](C)[C@@H]1O	none
CC(C)(C)NCC(O)CSc1nc(-c2ccc(C(N)=O)s2)cs1 (centres undefined)	none
COc1ccc(-c2nc3cc(F)ccc3cc2CN(C(=O)c2cccc(OC)c2)C2CC2)cc1	none
COc1ccc(O)c(CN2CCC3(CC2)c2ccccc2[C@@H](NC(=O)c2cccc(F)c2)[C@@H]3OC)c1	none
O=c1c(-c2ccc(F)c(F)c2)nc2cncnc2n1Cc1ccccc1Cl	EPAC2 antag inconclusive, EPAC1 ag val 100µM
CC(C)=CCc1c(O)cc(O)c2c1O[C@H](c1ccccc1)CC2=O	EPAC2 antag 50.1µM, EPAC1 ag val inconclusive
COC(=O)c1cc(CNC(=O)c2ccc3ncccc3c2)cc(NC(=O)c2ccccc2Cl)c1	none
COc1cc([C@@H]2c3cc4c(cc3C(O[C@@H]3O[C@@H]5COC(c6cccs6)O[C@H]5[C@H](O)[C@H]3O)C3COC(=O)[C@@H]32)OCO4)cc(OC)c1O (some centres undefined)	EPAC1 ag val inconclusive
COc1ccc(-c2nc3cc(F)ccc3cc2CN(C(=O)c2cccs2)C2CC2)cc1	none
Cc1ccccc1-c1ccc2ncnc(N(C)Cc3ccco3)c2c1	EPAC2 antag 20µM, EPAC1 ag val 100µM
CCC(=O)Oc1ccc2c(c1)CC[C@@H]1[C@@H]2CC[C@]2(C)[C@@H](OC(=O)CC)CC[C@@H]12	none
COc1ccc(C(=O)/C(Br)=C\C(=O)O)cc1	none
CCc1oc2ccccc2c1C(=O)c1cc(Br)c(O)c(Br)c1	EPAC2 antag 44.7µM
CN(C)c1ccc(/C=C/c2ccnc3ccc4ccccc4c23)cc1	EPAC2 antag inconclusive
Cc1nn(C)c(Cl)c1CN1CCOc2ccc(CN3CCC(Oc4cccnc4)CC3)cc2C1	none
CCOC(=O)N1CCN(Cc2ccc3c(c2)CN(C(=O)c2noc4c2CCCC4)CCO3)CC1	none
CCCN(CCC)c1ccc(/C=C/c2ccnc3ccccc23)cc1	EPAC1 ag val 100µM
CO[C@H]1C=CO[C@@]2(C)Oc3c(C)c(O)c4c(O)c(c(/C=N/N5CCN(C6CCCC6)CC5)c(O)c4c3C2=O)NC(=O)/C(C)=C\C=C[C@H](C)[C@H](O)[C@@H](C)[C@@H](O)[C@@H](C)[C@H](OC(C)=O)[C@@H]1C	EPAC2 antag inconclusive
Cc1cnc(SCc2ccccn2)nc1C1CCCN(C(=O)c2cccc(-c3cccc(F)c3)c2)C1 (centres undefined)	EPAC2 antag inconclusive
O=c1cnc2cnc(OCc3ccccc3)nc2n1CCc1ccccc1	EPAC2 antag 22.4µM, EPAC1 ag val inconclusive
COCC(=O)Nc1cc(C(=O)N2CCc3c([nH]c4ccccc34)C2)cc2nc(-c3ccccc3)n(C)c12	EPAC2 antag inconclusive
CC(C)=CCc1c(O)cc(C)oc1=O	none
O=c1c(O)c(-c2ccccc2)oc2ccc3occc3c12	EPAC2 antag 7.08µM, EPAC1 ag val inconclusive
COc1cccc(OC)c1OCCNC[C@@H]1COc2ccccc2O1	none
Oc1ccc(/C=C/c2cc(O)cc(O)c2)cc1	EPAC2 antag 50.1µM!, EPAC1 ag val inconclusive
Cc1c(CC(C)(C)C(=O)O)n(Cc2ccc(Cl)cc2)c2ccc(F)cc12	EPAC2 antag 44.7µM
CC(C)=CCc1c(O)cc2occ(-c3ccc4c(c3)OCO4)c(=O)c2c1O	EPAC1 ag val inconclusive
C#C[C@@]1(O)CCC2C3CCC4=CC(=O)CCC4C3CC[C@@]21CC (some centres undefined)	none
CC(C)C[C@@H]1NC(=O)[C@H](CCCN)NC(=O)[C@H](C(C)C)NC(=O)[C@@H]2CCCN2C(=O)[C@@H](Cc2ccccc2)NC(=O)[C@H](CC(C)C)NC(=O)[C@H](CCCN)NC(=O)[C@H](C(C)C)NC(=O)[C@@H]2CCCN2C(=O)[C@@H](Cc2ccccc2)NC1=O	EPAC2 antag inconclusive
CCCCCCCC/C=C\C/C=C\C/C=C\CCCC(=O)NCCO	none
N[C@H](C(=O)O)[C@@H]1CC(Cl)=NO1	EPAC1 ag val inconclusive
Cc1nc(C)c(CC(=O)N2CCOc3ccc(CN4CCN(c5ccccn5)CC4)cc3C2)s1	none
COc1ccc(-c2nc3cnc(Nc4ccccc4)nc3n(CCC#N)c2=O)cc1	EPAC1 ag val 112µM
CCn1ccnc1CC1COc2ccccc2O1 (centres undefined)	EPAC2 antag 35.5µM!
CCN(CC)CCNC(=O)c1cnn(-c2nccc(-c3cc4ccccc4o3)n2)c1C	none
CN(C)Cc1ccccc1-c1nc(N2CCOCC2)c2ccccc2n1	none
C#CCN(Cc1nc(N2CCOCC2)c2ccc(Cl)cc2n1)Cc1ccco1	EPAC2 antag 50.1µM
Cc1cccc2cc(CNCCCN3CCCC3=O)c(N3CCN4CCCC4C3)nc12 (centres undefined)	none
COC(=O)c1c(OCc2cccnc2)cc(=O)n2c1CCN(Cc1cc3c(cc1Cl)OCO3)CC2	none
c1ccc(-c2onc(-c3ccco3)c2-c2ccc3[nH]ccc3c2)cc1	EPAC2 antag inconclusive, EPAC1 ag val 112µM
CCCCCCCC(=O)CC[C@@H]1[C@@H](C/C=C\CCCC(=O)OC(C)C)[C@@H](O)C[C@H]1O	EPAC2 antag inconclusive
CN(Cc1ccco1)c1ncnc2ccc(-c3ccc4c(c3)OCO4)cc12	EPAC2 antag 35.5µM
O=c1c(-c2cc(F)cc(F)c2)nc2cnc(N3CCNCC3)nc2n1Cc1ccc(F)cc1	EPAC2 antag 50µM, EPAC1 ag val inconclusive
Oc1ccc(/C=C\c2cc(O)cc(O)c2)cc1	EPAC2 antag 28.2µM
CCC(=O)OC(OP(=O)(CCCCc1ccccc1)CC(=O)N1C[C@H](C2CCCCC2)C[C@H]1C(=O)O)C(C)C (some centres undefined)	none
COc1ccc(-c2nc3cnc(Nc4ccccc4)nc3n(Cc3cccs3)c2=O)cc1	none
C=C1C[C@@]23C[C@@]1(O)CCC2[C@@]12C=CC(O)[C@](C)(C(=O)O1)C2C3C(=O)O (some centres undefined)	EPAC1 ag val inconclusive
O=C(Oc1ccccc1)N1CCC2(CC1)CCN(c1cccc(-c3ccccc3)c1)CC2	none
